Values joined by “and” are separate entries in the source; they are usually repeats but may differ in a detail not shown here. Equal values may be shown once. Inconclusive results are not listed. A call without a number means that no potency is given here. The source holds several records for some structures; these can differ, active in one and inactive in another. Active and inactive are the calls of the source. Unless noted, calls come from the whole dose curve.
What was measured:
[1] = target: Nuclear receptor subfamily 1 group I member 3 (Homo sapiens) (UniProt Q14994); assay: qHTS assay to identify small molecule antagonists of the constitutive androstane receptor (CAR) signaling pathway (AID 1224838; active = well fitted curve in the direction sought with a large enough effect in the repeat runs; an effect the other way counts as inactive or inconclusive;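 note: HepG2 cells stably expressing hCAR with CYP2B6 luciferase reporter stimulated by CITCO; nearly all actives have a fitted effect of over 40% in size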)
Procedure, shortened: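 Luminescence from a CYP2B6-2.2kb promoter reporter in hCAR-expressing HepG2 cells reflects CAR signaling. Cells received compounds at 15 concentrations and 50 nM CITCO (final), then incubated 24 h at 37 C/5% CO2.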

[2] = target: Nuclear receptor subfamily 1 group I member 3 (Homo sapiens) (UniProt Q14994); assay: qHTS assay to identify small molecule agonists of the constitutive androstane receptor (CAR) signaling pathway (AID 1224839; active = well fitted curve in the direction sought with a large enough effect in the repeat runs; an effect the other way counts as inactive or inconclusive; note: nearly all actives have a fitted effect of over 15% in size; note: potency is the fitted concentration of half-maximal effect; for activation: series mostly up to about 92 µM)
Procedure, shortened: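 A 15-concentration quantitative screen uses HepG2 cells co-transfected stably with human CAR and CYP2B6-2.2kb reporter. Treatment lasts 24 h with 0.75 uM PK11195 final present; ONE-Glo luminescence is the signal.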

[3] = qHTS assay to identify small molecule antagonists of the estrogen related receptor signaling pathway with the pleiotropic PPARgamma coactivator (PGC) from Tox21 10K library (AID 1224841; call rule not given here; note: actives are mostly falling curves and most rising ones were filed inactive; nearly all actives have a fitted effect of over 50% in size; note: potency is the fitted concentration of half-maximal effect)
Procedure, shortened: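 Cells stably carrying the PGC/ERR reporter, seeded at 2,000 per well, received pin-transferred compounds 6 h post-plating. Exposure lasted 18 h at 37 C. Signal: One-Glo luminescence.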

[4] = qHTS assay to identify small molecule agonists of the estrogen related receptor signaling pathway with the pleiotropic PPARgamma coactivator (PGC) from Tox21 10K library (AID 1224842; active = well fitted curve in the direction sought with a large enough effect in the repeat runs; an effect the other way counts as inactive or inconclusive; note: nearly all actives have a fitted effect of over 15% in size)
Procedure, shortened: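 PGC/ERR reporter cell line, 2,000 cells per well, incubated 6 h at 37 C before 23 nL compound in DMSO was added. After 18 h at 37 C, One-Glo luminescence read following 30 min at room temperature.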

[5] = qHTS assay to identify small molecule agonists of the hypoxia (HIF-1) signaling pathway - cell viability counter screen (AID 1224844); note: nearly all actives have a fitted effect of over 50% in size
Procedure, shortened: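 Viability counter screen: HRE-bla ME-180 cells plated 5 hrs before compound addition, treated 17 hrs at 37C and 5% CO2, then CellTiter-Glo added after the FRET reporter read; luminescence after 30 min.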

[6] = qHTS assay to identify small molecule agonists of H2AX (AID 1224845; active = well fitted activation curve with a large enough effect in the signal ratio in the repeat runs, not every such curve was filed as active; the % refers to the signal ratio; note: potency is the fitted concentration of half-maximal effect)
Procedure, shortened: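 Wild-type CHO-K1 cells, plated overnight, exposed 3hr at 37C to 15 concentrations (0.76% DMSO final). Lysed, then HTRF anti-pH2AX (S139) cryptate and anti-H2AX-d2 antibodies, 24 hr room temperature; 665/620 nm emission read.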

[7] = qHTS assay to identify small molecule antagonists of the estrogen related receptor signaling pathway with the pleiotropic PPARgamma coactivator (PGC) from Tox21 10K library - cell viability counter screen (AID 1224840; active = well fitted cell-killing curve with a large enough effect in the repeat runs, not every such curve was filed as active; note: nearly all actives have a fitted effect of over 40% in size; note: potency is the fitted concentration of half-maximal effect)
Procedure, shortened: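 Cell viability is measured by CellTiter-Fluor fluorescence in PGC/ERR cells that receive compounds after a 6-hour attachment period and are then incubated 17.5 hours at 37 C.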

[8] = target: Thyrotropin receptor (Homo sapiens) (UniProt P16473); assay: qHTS assay to identify small molecule agonists of the thyroid stimulating hormone receptor (TSHR) signaling pathway (AID 1224843); note: nearly all actives have a fitted effect of over 45% in size
Procedure, shortened: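 HEK293/TSHR, 800 cells/well; cpd 30 min RT; add cAMP-d2 + anti-cAMP-cryptate, 1 h RT; fluorescence read on plate reader. 15-pt titration, n=3.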

[9] = qHTS assay to identify small molecule agonists of H2AX - cell viability counter screen (AID 1224847); note: nearly all actives have a fitted effect of over 30% in size; note: potency is the fitted concentration of half-maximal effect; for activity change, negative = cytotoxicity: top concentration of the series differs between compounds
Procedure, shortened: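 We seed wild-type CHO-K1 cells overnight, treat them for 3 hr at 37C with compounds in 15-concentration series, and quantify remaining viability by CellTiter-Glo luminescence.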

[10] = qHTS assay to identify small molecule agonists of the hypoxia (HIF-1) signaling pathway (AID 1224846; active = well fitted activation curve with a large enough effect in the signal ratio in the repeat runs, not every such curve was filed as active; the % refers to the signal ratio)
Procedure, shortened: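 Agonist mode reporter screen. ME-180 cells stably expressing bla under HRE control received test compounds in DMSO for 17 hrs (37C, 5% CO2), and beta-lactamase activity was then detected with the CCF4-AM FRET substrate.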

Nuclear receptor subfamily 1 group I member 3 (Homo sapiens), sequence (Q14994 whole entry, looked up): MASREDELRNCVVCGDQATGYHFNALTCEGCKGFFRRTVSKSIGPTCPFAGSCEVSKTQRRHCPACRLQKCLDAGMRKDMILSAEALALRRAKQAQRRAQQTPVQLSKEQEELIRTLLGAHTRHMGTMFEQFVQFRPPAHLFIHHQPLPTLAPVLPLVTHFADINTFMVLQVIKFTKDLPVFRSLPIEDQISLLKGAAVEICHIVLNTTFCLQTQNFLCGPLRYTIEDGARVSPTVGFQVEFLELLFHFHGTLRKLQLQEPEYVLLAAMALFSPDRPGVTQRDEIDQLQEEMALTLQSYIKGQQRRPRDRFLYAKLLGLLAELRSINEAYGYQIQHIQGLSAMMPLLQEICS
Thyrotropin receptor (Homo sapiens), sequence (P16473 whole entry, looked up): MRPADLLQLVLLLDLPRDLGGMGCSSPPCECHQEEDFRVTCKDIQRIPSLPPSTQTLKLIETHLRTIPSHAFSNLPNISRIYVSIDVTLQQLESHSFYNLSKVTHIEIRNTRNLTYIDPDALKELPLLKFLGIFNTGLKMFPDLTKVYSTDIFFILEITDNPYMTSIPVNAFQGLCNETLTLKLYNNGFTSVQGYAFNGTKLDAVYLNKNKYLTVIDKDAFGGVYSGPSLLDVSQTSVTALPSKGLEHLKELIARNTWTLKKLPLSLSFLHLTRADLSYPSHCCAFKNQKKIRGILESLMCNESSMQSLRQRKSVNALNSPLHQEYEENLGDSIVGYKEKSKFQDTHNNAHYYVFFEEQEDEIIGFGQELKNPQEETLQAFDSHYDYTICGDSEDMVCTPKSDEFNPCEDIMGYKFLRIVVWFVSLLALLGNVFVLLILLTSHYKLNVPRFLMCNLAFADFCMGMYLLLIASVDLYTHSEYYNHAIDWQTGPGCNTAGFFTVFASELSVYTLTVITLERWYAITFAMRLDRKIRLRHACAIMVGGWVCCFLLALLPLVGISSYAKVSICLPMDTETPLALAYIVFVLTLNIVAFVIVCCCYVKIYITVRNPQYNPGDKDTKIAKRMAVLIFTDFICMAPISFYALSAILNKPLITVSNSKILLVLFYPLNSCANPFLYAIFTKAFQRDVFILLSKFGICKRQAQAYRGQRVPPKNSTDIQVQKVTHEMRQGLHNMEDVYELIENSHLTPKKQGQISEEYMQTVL

Compound | Potency [1] | Potency [2] | Potency [3] | outcome [4] | Potency [5] | Potency [6] | Potency [7] | Potency [8] | Potency [9] | outcome [10] | activity change, negative = cytotoxicity [5]
CCOC(=O)c1ccccc1C(=O)OCC | inactive | inactive | inactive | inactive | inactive | inactive |  |  |  |  | 
CC(C)(Cl)Cl | inactive | inactive |  |  | inactive | inactive | inactive | inactive | inactive |  | 
CCCCCOC(=O)c1ccccc1C(=O)OCCCCC | inactive | inactive |  |  | inactive | inactive | inactive |  |  | inactive | 
CNC(=O)Oc1ccccc1OC(C)C | inactive | inactive | inactive | inactive | inactive | inactive |  | inactive | inactive | inactive | 
CCN(CC)CCO | inactive | inactive |  |  | inactive | inactive | inactive | inactive | inactive |  | 
Cc1cc(Cl)ccc1O | inactive | inactive |  |  | inactive | inactive |  | inactive |  |  | 
COC(=O)NS(=O)(=O)c1ccc(N)cc1 | inactive | inactive | inactive | inactive | inactive | inactive |  | inactive |  | inactive | 
Cc1cc(-c2cc(C)c(N)c(C)c2)cc(C)c1N | inactive | inactive |  |  | inactive |  | inactive |  | inactive |  | 
CCc1cccc(C)c1N(C(=O)CCl)C(C)COC (configuration not stated) | inactive | 25.7 µM (active) and 15.4 µM (active) | 45.8 µM (active) and 24.3 µM (active) | inactive | inactive | inactive |  | inactive | inactive |  | 
O=S(=O)(c1ccc(Cl)cc1)c1cc(Cl)c(Cl)cc1Cl | inactive | 30.6 µM (active) and 27.3 µM (active) |  |  | inactive | inactive | inactive |  |  | inactive | 
NCCc1ccc(O)cc1 | inactive | inactive |  |  | inactive | inactive |  | inactive |  |  | 
CCOP(OCC)OCC | inactive | inactive |  |  | inactive | inactive | inactive |  | inactive |  | 
CCCC1COC(Cn2cncn2)(c2ccc(Cl)cc2Cl)O1 (configuration not stated) | inactive | 62.3 µM (active) and 61.1 µM (active) |  |  | inactive | inactive | 61.1 µM (active) | inactive | 115 µM (active) |  | 
C#CC(C)(C)NC(=O)c1cc(Cl)cc(Cl)c1 | inactive | inactive |  |  | inactive | inactive |  | inactive |  | inactive | 
CCC[CH2][Sn]([Cl])([Cl])[Cl] | inactive | inactive | 31.1 µM (active) | inactive | inactive | inactive |  | inactive |  |  | 
[O-][Cl+2]([O-])O | inactive | inactive |  |  | inactive | inactive | inactive | inactive | inactive | inactive | 
CC(Br)C(=O)O (configuration not stated) | inactive | inactive |  |  | inactive | inactive | inactive | inactive | inactive |  | 
O=S(=O)(c1ccc(O)cc1)c1ccc(O)cc1 | inactive | inactive |  |  | inactive | inactive | inactive |  | inactive | inactive | 
Nc1c(Cl)c(Cl)nc(C(=O)O)c1Cl |  |  |  |  | inactive | inactive | inactive | inactive |  |  | 
Cc1cccc([N+](=O)[O-])c1 |  |  | inactive |  | inactive |  |  | inactive | inactive | inactive | 
Cc1[nH]c(=O)n(C(C)(C)C)c(=O)c1Cl | inactive | inactive |  |  | inactive | inactive |  | inactive | inactive |  | 
OC(O)C(Cl)(Cl)Cl |  |  | inactive | inactive | inactive | inactive | inactive | inactive | inactive | inactive | 
CN(C)[C@@H]1C(=O)C(C(N)=O)=C(O)[C@@]2(O)C(=O)C3=C(O)c4c(O)cccc4[C@@](C)(O)[C@H]3C[C@@H]12 | inactive | inactive |  |  | inactive | inactive |  | inactive | inactive |  | 
c1ccc(-c2ccccc2)cc1 |  |  |  |  | inactive | inactive |  | inactive |  |  | 
C#CCN(C)[C@H](C)Cc1ccccc1 |  |  |  |  | inactive | inactive | inactive | inactive | inactive |  | 
CC1C=[C-]C=C1.[C-]#[O+].[C-]#[O+].[C-]#[O+].[Mn] | inactive |  |  |  | inactive | inactive |  | inactive | inactive | inactive | 
CCCCCCCCCl |  |  |  |  | inactive | inactive | inactive |  |  | inactive | 
O=C(O)c1ccccn1 | inactive | inactive |  |  | inactive | inactive |  |  | inactive | inactive | 

Compound | Potency [1] | Potency [2] | Potency [3] | outcome [4] | Potency [5] | Potency [6] | Potency [7] | Potency [8] | Potency [9] | outcome [10] | activity change, negative = cytotoxicity [5]
COc1ccc2c3c1O[C@H]1[C@@H](O)C=C[C@H]4[C@@H](C2)N(C)CC[C@@]341 |  |  | 23.9 µM (active) and inactive | inactive | inactive | 99.2 µM (active) and inactive |  | inactive | inactive | inactive | 
O=[N+]([O-])c1ccccc1 |  |  | inactive | inactive | inactive | inactive | inactive | inactive |  | inactive | 
C=C(C)CCl | inactive | inactive |  |  |  | inactive |  |  |  | inactive | -1.52% [at 6.97 µM] (inactive)
C[C@]12CC[C@H]3[C@@H](CC[C@@]45O[C@@H]4C(O)=C(C#N)C[C@]35C)[C@@H]1CC[C@@H]2O | inactive | inactive |  |  | inactive | inactive |  | inactive |  | inactive | 
Nc1ccc(Br)cc1 | inactive |  |  |  | inactive | inactive | inactive | inactive |  |  | 
CCN(CC)c1ccccc1 |  |  |  |  | inactive | inactive | inactive |  |  | inactive | 
c1ccc(OP(Oc2ccccc2)Oc2ccccc2)cc1 | inactive | inactive |  |  | inactive | inactive |  | inactive | inactive | inactive | 
CCCCN(CC)C(=O)SCCC | inactive | inactive |  |  | inactive | inactive |  | inactive | inactive |  | 
CC(NC(C)(C)C)C(=O)c1cccc(Cl)c1 (configuration not stated) |  |  |  |  | inactive | inactive | inactive |  |  |  | 
Nc1ccc(Cc2ccc(N)cc2)cc1 | inactive |  |  |  | inactive | inactive | inactive | inactive | inactive |  | 
CCNc1nc(NC(C)(C)C)nc(SC)n1 |  |  |  |  | inactive | inactive |  | inactive | inactive | inactive | 
C=CC(N)=O |  |  |  |  | inactive | inactive | inactive | inactive | inactive | inactive | 
CC(Oc1ccc(Cl)cc1Cl)C(=O)O (configuration not stated) |  |  |  |  | inactive | inactive | inactive | inactive | inactive | inactive | 
CC(C)C#N | inactive | inactive |  |  | inactive | inactive |  | inactive | inactive | inactive | 
CC(C#N)CCC#N (configuration not stated) |  |  | inactive | inactive | inactive | inactive |  | inactive |  | inactive | 
CCOP(=S)(OCC)SCCSCC | inactive | inactive |  |  | inactive | inactive |  |  | inactive |  | 
Clc1ccccc1Cl | inactive | inactive |  |  | inactive | inactive |  | inactive | inactive | inactive | 
O=c1ccc(=O)[nH][nH]1 |  |  | inactive | inactive | inactive | inactive | inactive | inactive | inactive | inactive | 
CC(C)OC(=O)Nc1ccccc1 | inactive |  | inactive | inactive | inactive | inactive |  | inactive | inactive | inactive | 
CCCCN(CCCC)SN(C)C(=O)Oc1cccc2c1OC(C)(C)C2 | inactive |  |  |  | inactive |  | inactive | inactive |  |  | 
CC1OC(C)OC(C)O1 (configuration not stated) |  |  | inactive | inactive | inactive | inactive | inactive |  |  | inactive | 
O=Cc1cccc(Oc2ccccc2)c1 | inactive | inactive |  |  | inactive | inactive |  | inactive | inactive | inactive | 
CC(C)OC(=O)Nc1cccc(Cl)c1 |  |  | inactive | inactive | inactive | inactive | inactive | inactive |  |  | 
OCCN(CCO)CCO | inactive |  |  |  | inactive | inactive |  | inactive | inactive | inactive | 
CCNc1nc(NC(C)C)nc(SC)n1 | inactive | 48.6 µM (active) |  |  | inactive | inactive |  | inactive | inactive | inactive | 
CCCN(CCC)N=O | inactive | inactive |  |  | inactive | inactive |  | inactive | inactive | inactive | 
CC(C)N1C(=O)c2ccccc2NS1(=O)=O |  |  | inactive | inactive | inactive | inactive | inactive | inactive | inactive |  | 
